Rows were chosen to be rich in hits. Some 7.9% of all compounds tested hit in one or more screens of this group.
KB-V1 cytotox = kills drug-selected multidrug resistant KB-V1 cells; 400,000 tested, 3.4% active; Potency, µM (highest dose often 46.1 µM), usual class: cytotoxic; KB-V1 MDR cells viability, CellTiter-Glo, 72 h; note: nearly all actives have a fitted effect of over 60% in size
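KB-V1, DMEM (no phenol red) + 10% FBS; cpd pin-transferred, titration series; 72 h, 37 degrees C; CellTiter-Glo, luminescence. Data normalized, curve-fit.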
SW480 rerep = induces DNA re-replication in SW480 colon adenocarcinoma cells; 340,000 tested, 1.8% active; SW480 DNA re-replication, Hoechst DNA content imaging, 48 h; Potency, µM (titrated, usually from 46.1 µM), most hits filed as activators; note: nearly all actives have a fitted effect of over 55% in size
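Treated cells incubate 48 hr (37 C, 5% CO2), are stained 40 min with Hoechst, and nuclear fluorescence is enumerated; a rise in nuclei with high DNA signal marks re-replication.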
HT1080 IDH1KD tx = toxicity to HT-1080 IDH1 knockdown cells (counter line); 360,000 tested, 2% active; HT-1080 IDH1 knockdown viability, ATP luminescence, 48 h; Potency, µM (doses to about 46.1 µM), actives largely listed as cytotoxic; AID 686971
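Cytotoxicity counter-line: IDH1KD HT-1080, 48 h, CellTiter-Glo. Curves classed by r2, magnitude and activity.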
MCF10A rereplic = induces DNA re-replication in MCF 10a normal breast cells; MCF 10A DNA re-replication, Hoechst nuclear intensity, 48 h; Potency, µM (series often up to 46.1 µM), hits mostly activators; 350,000 tested, 2.9% active; AID 624296; note: nearly all actives have a fitted effect of over 50% in size
HT1080-NT tox = kills 2HG-producing HT-1080-NT fibrosarcoma cells | Potency, µM (highest dose often 46.1 µM), usual class: cytotoxic | 360,000 tested, 1.6% active | HT-1080-NT fibrosarcoma viability, CellTiter-Glo ATP luminescence, 48 h;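 note: NT is the 2HG producing partner of a matched IDH1 knockdown line; nearly all actives have a fitted effect of over 55% in size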
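HT-1080-NT fibrosarcoma cells (2HG-overproducing), 750 cells/well in RPMI with 5% FBS, dosed after 2 h and incubated 48 h at 37C. CellTiter-Glo luminescence normalized to DMSO and no-cell wells; concentration-response curves fitted and classed.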
KB-3-1 cytotox = KB-3-1 parental cell cytotoxicity; KB-3-1 viability, CellTiter-Glo ATP luminescence, 72 h; Potency, µM (doses to about 46.1 µM), usual class: cytotoxic; 400,000 tested, 1.4% active; note: nearly all actives have a fitted effect of over 60% in size
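Cytotoxicity in the drug-sensitive parental line KB-3-1 was scored as loss of CellTiter-Glo luminescence following 72 h incubation with compound. Values come from curve fitting of normalized concentration-response data.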
Numbers stand for hits; [ ] = remark or other dose. Calls come from the whole dose curve; as a rule, active = well fitted curve in the direction sought with a large enough effect; inconclusive = small, poorly fitted or top-dose-only effect, or another doubt; inactive = no such curve, though single readings can be large; an effect the other way counts as inactive or inconclusive.

Results for CC(NC(=O)C1(S(=O)(=O)c2ccc(Cl)cc2)CC1)c1ccccc1 (configuration not stated) ?
KB-V1 cytotox: 21µM; SW480 rerep: inactive; HT1080 IDH1KD tx: inactive; MCF10A rereplic: inactive; HT1080-NT tox: inactive; KB-3-1 cytotox: inactive

Results for Cc1cccc(N=C2NC(=O)/C(=C/c3cccn3C)S2)c1 ?
KB-V1 cytotox: 5.8µM; SW480 rerep: inconclusive; HT1080 IDH1KD tx: inactive; MCF10A rereplic: inconclusive; HT1080-NT tox: inactive; KB-3-1 cytotox: inconclusive

How did CCCn1c(NC(=O)c2ccco2)nc2ccccc21 do in these assays?
KB-V1 cytotox: 14.6µM; SW480 rerep: inactive; HT1080 IDH1KD tx: inactive; MCF10A rereplic: inactive; HT1080-NT tox: inconclusive; KB-3-1 cytotox: inactive

How did CCCCn1c(SCC(=O)c2cc(OC)ccc2OC)nc2cc(S(N)(=O)=O)ccc21 do in these assays?
KB-V1 cytotox: inactive; SW480 rerep: inactive; HT1080 IDH1KD tx: inactive; MCF10A rereplic: inactive; HT1080-NT tox: inactive; KB-3-1 cytotox: inactive

How did O=C(c1nc2ccccc2[nH]1)c1ccccc1[N+](=O)[O-] do in these assays?
KB-V1 cytotox: inactive; SW480 rerep: inactive; HT1080 IDH1KD tx: inactive; MCF10A rereplic: inactive; HT1080-NT tox: inactive; KB-3-1 cytotox: inconclusive

How did CCOC(=O)COc1ccccc1/C=C\[N+](=O)[O-] do in these assays?
KB-V1 cytotox: 15µM; SW480 rerep: 4.1µM; HT1080 IDH1KD tx: 2.9µM; MCF10A rereplic: inconclusive; HT1080-NT tox: 8.2µM; KB-3-1 cytotox: 9.2µM

Results for CCOC(=O)c1c(C)[nH]c(C)c1C(=O)Cn1nnc(-c2ccccc2C)n1 ?
KB-V1 cytotox: 16µM; SW480 rerep: inactive; HT1080 IDH1KD tx: inactive; MCF10A rereplic: 21µM; HT1080-NT tox: inactive; KB-3-1 cytotox: inactive

Results for O=C(COC(=O)c1ccc2c(c1)S(=O)(=O)c1ccccc1C2=O)NC1CC1 ?
KB-V1 cytotox: inconclusive; SW480 rerep: inactive; HT1080 IDH1KD tx: inactive; MCF10A rereplic: inactive; HT1080-NT tox: inactive; KB-3-1 cytotox: inactive

What do the screens show for `O=C(Nc1cccc(S(=O)(=O)C(F)(F)F)c1)[C@@H]1O[C@H](CO)[C@@H](O)[C@H]1O`?
KB-V1 cytotox: inactive; HT1080 IDH1KD tx: inactive; HT1080-NT tox: inactive; KB-3-1 cytotox: inactive

What do the screens show for `CCOC(=O)c1sc2ncn(CC(=O)Nc3ccc(F)cc3F)c(=O)c2c1C`?
KB-V1 cytotox: inactive; KB-3-1 cytotox: inactive

How did Cc1nn(C)cc1/C=N/NC(=S)Nc1ccccc1 do in these assays?
KB-V1 cytotox: inconclusive; SW480 rerep: 1.6µM; HT1080 IDH1KD tx: inactive; MCF10A rereplic: inactive; HT1080-NT tox: inactive; KB-3-1 cytotox: inactive

Results for Oc1ccc(/C=N/Nc2nccnc2Cl)cc1 ?
KB-V1 cytotox: inconclusive; SW480 rerep: inactive; HT1080 IDH1KD tx: 25.9µM; MCF10A rereplic: inactive; HT1080-NT tox: 16.4µM; KB-3-1 cytotox: 16.4µM

How did COc1ccc(C(=O)CSc2n[nH]c(=O)n2Cc2ccco2)cc1 do in these assays?
KB-V1 cytotox: inactive; SW480 rerep: inactive; HT1080 IDH1KD tx: inactive; MCF10A rereplic: inactive; HT1080-NT tox: inactive; KB-3-1 cytotox: inactive

Results for Cc1ccc(N(C)S(=O)(=O)c2cccc(C(=O)Nc3nnc(C4CC4)s3)c2)cc1 ?
KB-V1 cytotox: inactive; SW480 rerep: inactive[1.84 µM]; HT1080 IDH1KD tx: inactive; MCF10A rereplic: inconclusive; HT1080-NT tox: inactive; KB-3-1 cytotox: inactive

What do the screens show for `Oc1nc(Nc2cccc(Cl)c2)sc1/C=C1\C=Nc2ccccc21`?
KB-V1 cytotox: inconclusive; SW480 rerep: inconclusive; HT1080 IDH1KD tx: inconclusive; MCF10A rereplic: 7.3µM; HT1080-NT tox: inconclusive; KB-3-1 cytotox: inconclusive

How did COc1ccc(S(=O)(=O)n2ccc(-c3ccc4c(c3)CCC(C)(C)O4)n2)cc1 do in these assays?
KB-V1 cytotox: 11.6µM; SW480 rerep: inconclusive; HT1080 IDH1KD tx: inconclusive; MCF10A rereplic: inconclusive; HT1080-NT tox: inactive; KB-3-1 cytotox: inactive

Results for CC(C)c1ccc2c(c1)CCC1C(C)(CN)CCCC21C (configuration not stated) ?
KB-V1 cytotox: inconclusive; SW480 rerep: 3.3µM; HT1080 IDH1KD tx: 21µM; MCF10A rereplic: 16µM; HT1080-NT tox: inconclusive; KB-3-1 cytotox: 21µM

Results for COc1cccc(-c2nc3c(c(C)nn3-c3ccccc3)c3cc(OC)c(OC)cc23)c1 ?
KB-V1 cytotox: inactive; KB-3-1 cytotox: inactive

What do the screens show for `CCC(C)(C)C1CCC2(CC1)NC(=O)N(CC(=O)N(C)Cc1ccc(OC(F)F)cc1)C2=O` (configuration not stated)?
KB-V1 cytotox: inconclusive; SW480 rerep: inactive; HT1080 IDH1KD tx: inactive; MCF10A rereplic: inconclusive; HT1080-NT tox: inactive; KB-3-1 cytotox: inactive

What do the screens show for `COc1ccc(NC(=O)CCN(c2ccc(OC)cc2)S(=O)(=O)c2ccc(C)c(C)c2)cc1`?
KB-V1 cytotox: 8.2µM; SW480 rerep: inactive; HT1080 IDH1KD tx: inactive; MCF10A rereplic: inactive; HT1080-NT tox: inactive; KB-3-1 cytotox: inactive

How did CN1C2CCC1/C(=C/c1cccn1C)C(=O)/C2=C\c1cccn1C do in these assays?
KB-V1 cytotox: inactive; SW480 rerep: inconclusive; HT1080 IDH1KD tx: inactive; MCF10A rereplic: inactive; HT1080-NT tox: inactive; KB-3-1 cytotox: inactive

Results for COc1ccc(-c2ocnc2C(=O)NCc2nn(-c3ccccc3)nc2C)cc1 ?
KB-V1 cytotox: inconclusive; SW480 rerep: inactive; HT1080 IDH1KD tx: 16.4µM; MCF10A rereplic: inactive; HT1080-NT tox: inconclusive; KB-3-1 cytotox: inactive

What do the screens show for `CCc1ccn2cc(-c3ccc4c(c3)OCO4)nc2c1`?
KB-V1 cytotox: inconclusive; SW480 rerep: inactive; HT1080 IDH1KD tx: 13µM; MCF10A rereplic: inactive; HT1080-NT tox: 12µM; KB-3-1 cytotox: inconclusive

How did C/C(=N\NC(=O)CNC(=O)C(c1ccccc1)c1ccccc1)c1ccc(C(C)(C)C)cc1 do in these assays?
KB-V1 cytotox: inactive; SW480 rerep: inactive; HT1080 IDH1KD tx: inconclusive; MCF10A rereplic: inconclusive; HT1080-NT tox: inconclusive; KB-3-1 cytotox: inconclusive

How did CCC(CC)NC(=O)CN(c1ccccc1OC)S(=O)(=O)c1cccs1 do in these assays?
KB-V1 cytotox: inactive; SW480 rerep: inactive; HT1080 IDH1KD tx: inactive; MCF10A rereplic: inactive; HT1080-NT tox: inactive; KB-3-1 cytotox: inactive

Results for Cn1nc(-c2ccccc2)c(CN2CCN(c3ncccn3)CC2)c1Cl ?
KB-V1 cytotox: inactive; SW480 rerep: inactive; HT1080 IDH1KD tx: inactive; MCF10A rereplic: inconclusive; HT1080-NT tox: inactive; KB-3-1 cytotox: inconclusive

Results for CCNc1nc(NCc2ccccc2)nc(SCC(N)=O)n1 ?
KB-V1 cytotox: inactive; SW480 rerep: inconclusive; HT1080 IDH1KD tx: inactive; MCF10A rereplic: inactive; HT1080-NT tox: inactive; KB-3-1 cytotox: inactive

What do the screens show for `Cc1ccc(C(=O)N2CCN(c3ccc(C(F)(F)F)cn3)CC2)o1`?
KB-V1 cytotox: 21µM; SW480 rerep: inactive; HT1080 IDH1KD tx: inactive; MCF10A rereplic: inactive; HT1080-NT tox: inactive; KB-3-1 cytotox: inconclusive

Screens from PubChem BioAssay.
